We go through 27 compounds from PubChem BioAssay (Tox21).

The target of assay [1] is Estrogen receptor beta (Homo sapiens) (UniProt Q92731). As to the kind of experiment: qHTS assay to identify small molecule antagonists of the estrogen receptor beta (ER-beta) signaling pathway (AID 1259378; active = well fitted inhibition curve with a large enough effect in the signal ratio in the repeat runs, not every such curve was filed as active; the % refers to the signal ratio; also: potency is read from the fitted curve at half-maximal effect). In short, it runs like this: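 Antagonist mode: compounds added to beta-lactamase reporter HEK293T ER-beta-UAS cells stimulated with E2 (1nM final), 16 hr at 37C. LiveBLAzer B/G FRET substrate, 2 hours room temperature, fluorescence read-out.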

Assay [2] can be described thus: qHTS assay to identify small molecule agonists of the estrogen receptor beta (ER-beta) signaling pathway - cell viability counter screen (AID 1259380; active = well fitted curve in the direction sought with a large enough effect in the repeat runs; an effect the other way counts as inactive or inconclusive; also: nearly all actives have a fitted effect of over 30% in size; also: potency is read from the fitted curve at half-maximal effect). The method in brief:
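Same-well viability counter screen. Cells: ER-beta-UAS-bla HEK293T, plated 6 hr before compound, in 2% charcoal-stripped FBS. Compound exposure 16 hr, 37C; viability by CellTiter-Glo luminescence after 30 min at room temperature.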
Background: Quantitative high-throughput screening tests each substance at several concentrations.

Assay [3] in a line: qHTS assay to identify small molecule agonists or antagonists of the thyroid stimulating hormone receptor (TSHR) signaling pathway - wild type cell line counter screen (AID 1259384). In short, it runs like this:
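Counter screen in untransfected Hek293: compounds (15-point titration, triplicate) plus phosphodiesterase inhibitor Ro20-1724 added after 18 h plating; 30 min RT. Intracellular cAMP via competitive d2/cryptate immunoassay, 1 h incubation.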

Assay [4] concerns the target Thyrotropin receptor (Homo sapiens) (UniProt P16473). As to the kind of experiment: qHTS assay to identify small molecule antagonists of the thyroid stimulating hormone receptor (TSHR) signaling pathway (AID 1259385). Also: nearly all actives have a fitted effect of over 20% in size. Also: potency is read from the fitted curve at half-maximal effect. The method in brief:
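Antagonist mode: compound-treated TSHR-expressing HEK293 cells were stimulated with 1.5 ng/mL TSH (final) in presence of Ro20-1724 for 30 min at RT. HTRF cAMP detection after 1 h; each compound tested at 15 concentrations, triplicate.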

Assay [5] has as its target Progesterone receptor (Homo sapiens) (UniProt P06401). As to the kind of experiment: qHTS assay to identify small molecule agonists of the progesterone receptor (PR) signaling pathway (AID 1346784). Also: nearly all actives have a fitted effect of over 30% in size. The method in brief: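 Using charcoal-stripped serum (2%) to limit endogenous steroids, PR-UAS-bla HEK 293T cells received compounds for 16 hr at 37C after 6 hr plating; beta-lactamase FRET fluorescence was recorded following 2 hr substrate loading at room temperature.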

A short description of assay [6]: qHTS assay to identify small molecule agonists of the androgen receptor (AR) signaling pathway in the presence of an antagonist - cell viability counter screen (AID 1259379; active = well fitted curve in the direction sought with a large enough effect in the repeat runs; an effect the other way counts as inactive or inconclusive; also: nearly all actives have a fitted effect of over 25% in size; also: potency is read from the fitted curve at half-maximal effect;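 as to activity change, negative = cytotoxicity: MDA-kb2 human breast cancer cells carrying an MMTV luciferase reporter; series mostly up to about 92 µM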). The method in brief: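 Fluorescence from CellTiter-Fluor, added after 15 hr and read 1 hr later, gave cell viability. Cells were MDA-kb2 exposed to compounds (15 concentrations) in the presence of 3.0uM nilutamide at 37C, 0% CO2.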

Assay [7] deals with Estrogen receptor (Homo sapiens) (UniProt P03372). As to the kind of experiment: qHTS assay to identify small molecule agonists of the estrogen receptor alpha (ER-alpha) signaling pathway in the presence of an antagonist (AID 1259383). Also: top concentration of the series differs between compounds; nearly all actives have a fitted effect of over 15% in size. The method in brief:
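Cells are hormone-deprived for 5 days (charcoal-stripped FBS, no phenol red), plated for 24hr, spiked with 10.0nM ICI-182,780, then dosed at 15 concentrations. After 22hr at 37C, ONE-Glo luminescence reports ERE-luciferase activity.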

The nature of assay [8]: qHTS assay to identify small molecule agonists of the estrogen receptor alpha (ER-alpha) signaling pathway in the presence of an antagonist - cell viability counter screen (AID 1259386; active = well fitted curve in the direction sought with a large enough effect in the repeat runs; an effect the other way counts as inactive or inconclusive;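 also: cells exposed to compounds for 22 h at 37 °C before the viability read; nearly all actives have a fitted effect of over 30% in size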; also: potency is read from the fitted curve at half-maximal effect; as to activity change, negative = cytotoxicity: series mostly up to about 92 µM). The method in brief:
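Cells are starved of estrogens for 5 days in charcoal-stripped serum, seeded for 24hr and co-treated with ICI-182,780 (10.0nM final) and test compounds. After 22hr at 37C, viability is read as CellTiter-Fluor fluorescence.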

Assay [9] is described as follows: qHTS assay to identify small molecule antagonists of the estrogen receptor beta (ER-beta) signaling pathway - cell viability counter screen (AID 1259382; active = well fitted curve in the direction sought with a large enough effect in the repeat runs; an effect the other way counts as inactive or inconclusive; also: nearly all actives have a fitted effect of over 55% in size; also: potency is read from the fitted curve at half-maximal effect;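 as to activity change, negative = cytotoxicity: HEK293T cells carrying ER-beta-UAS-bla reporter stimulated with estradiol; series mostly up to about 92 µM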). The method in brief: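 Following a 6 hr plating period, HEK293T cells carrying a UAS-driven beta-lactamase reporter under ER-beta control received compounds and 1nM E2 (final). After 16 hr at 37C and 2 hr substrate loading, CellTiter-Glo luminescence indicated viability.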

The target in assay [10] is Androgen receptor (Homo sapiens) (UniProt P10275). As to the kind of experiment: qHTS assay to identify small molecule agonists of the androgen receptor (AR) signaling pathway in the presence of an antagonist (AID 1259381). Also: nearly all actives have a fitted effect of over 15% in size. The method in brief:
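Cells are MDA-kb2 (human breast carcinoma, MMTV-luc, AR/GR responsive). Nilutamide is present at 3.0uM final throughout; compounds are added at 15 concentrations and incubated 16hr at 37C before ONE-Glo luminescence detection.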

“And” between values parts separate entries of the source, which are not always exact repeats. Equal entries are not always repeated. Unmarked numbers belong to inactive results. Results filed as inconclusive are left out. The source made the active and inactive calls. Unless noted, calls follow the shape of the full dose curve.
% is scaled to controls: 0 for no effect and ±100 for the full control effect.

Sequence of Estrogen receptor (Homo sapiens) (P03372 whole entry, looked up): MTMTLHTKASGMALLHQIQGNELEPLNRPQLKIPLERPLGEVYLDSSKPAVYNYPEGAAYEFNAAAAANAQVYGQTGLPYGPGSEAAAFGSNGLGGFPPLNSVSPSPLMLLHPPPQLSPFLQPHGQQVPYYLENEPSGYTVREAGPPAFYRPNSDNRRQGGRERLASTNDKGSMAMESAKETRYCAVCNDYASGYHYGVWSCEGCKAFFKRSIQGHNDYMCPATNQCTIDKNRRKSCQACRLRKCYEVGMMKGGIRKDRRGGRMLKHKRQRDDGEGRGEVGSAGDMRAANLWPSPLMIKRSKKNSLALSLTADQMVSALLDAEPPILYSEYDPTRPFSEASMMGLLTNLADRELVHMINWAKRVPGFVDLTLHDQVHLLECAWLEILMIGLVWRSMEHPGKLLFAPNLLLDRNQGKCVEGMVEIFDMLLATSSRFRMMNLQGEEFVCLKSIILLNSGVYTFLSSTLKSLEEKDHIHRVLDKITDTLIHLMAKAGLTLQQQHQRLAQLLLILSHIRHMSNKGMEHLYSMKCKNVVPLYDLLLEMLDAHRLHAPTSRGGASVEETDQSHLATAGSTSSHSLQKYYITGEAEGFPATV
Sequence of Androgen receptor (Homo sapiens) (P10275 whole entry, looked up): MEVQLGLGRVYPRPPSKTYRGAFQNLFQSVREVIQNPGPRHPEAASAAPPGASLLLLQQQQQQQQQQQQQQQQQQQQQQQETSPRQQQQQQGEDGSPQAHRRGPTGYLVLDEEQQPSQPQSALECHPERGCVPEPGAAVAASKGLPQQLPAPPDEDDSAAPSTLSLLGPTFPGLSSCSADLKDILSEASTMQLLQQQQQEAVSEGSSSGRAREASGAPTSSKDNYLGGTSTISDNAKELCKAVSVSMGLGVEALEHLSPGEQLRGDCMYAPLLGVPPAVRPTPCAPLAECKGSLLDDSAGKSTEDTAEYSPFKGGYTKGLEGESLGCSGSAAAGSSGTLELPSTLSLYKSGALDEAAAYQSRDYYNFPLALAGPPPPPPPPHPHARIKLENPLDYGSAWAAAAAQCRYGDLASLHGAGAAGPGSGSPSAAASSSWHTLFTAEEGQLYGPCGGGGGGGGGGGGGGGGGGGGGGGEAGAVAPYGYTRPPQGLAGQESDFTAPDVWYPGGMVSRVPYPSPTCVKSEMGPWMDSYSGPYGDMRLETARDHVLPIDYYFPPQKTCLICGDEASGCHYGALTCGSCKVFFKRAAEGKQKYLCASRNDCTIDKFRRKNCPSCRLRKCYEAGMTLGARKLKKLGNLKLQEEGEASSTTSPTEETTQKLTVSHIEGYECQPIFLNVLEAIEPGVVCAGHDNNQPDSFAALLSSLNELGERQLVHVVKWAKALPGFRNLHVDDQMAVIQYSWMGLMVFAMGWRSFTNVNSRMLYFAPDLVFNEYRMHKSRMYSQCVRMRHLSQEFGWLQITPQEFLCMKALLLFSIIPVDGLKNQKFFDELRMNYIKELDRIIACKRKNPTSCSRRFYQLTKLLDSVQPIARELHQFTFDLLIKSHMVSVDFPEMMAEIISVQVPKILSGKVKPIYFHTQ
Sequence of Estrogen receptor beta (Homo sapiens) (Q92731 whole entry, looked up): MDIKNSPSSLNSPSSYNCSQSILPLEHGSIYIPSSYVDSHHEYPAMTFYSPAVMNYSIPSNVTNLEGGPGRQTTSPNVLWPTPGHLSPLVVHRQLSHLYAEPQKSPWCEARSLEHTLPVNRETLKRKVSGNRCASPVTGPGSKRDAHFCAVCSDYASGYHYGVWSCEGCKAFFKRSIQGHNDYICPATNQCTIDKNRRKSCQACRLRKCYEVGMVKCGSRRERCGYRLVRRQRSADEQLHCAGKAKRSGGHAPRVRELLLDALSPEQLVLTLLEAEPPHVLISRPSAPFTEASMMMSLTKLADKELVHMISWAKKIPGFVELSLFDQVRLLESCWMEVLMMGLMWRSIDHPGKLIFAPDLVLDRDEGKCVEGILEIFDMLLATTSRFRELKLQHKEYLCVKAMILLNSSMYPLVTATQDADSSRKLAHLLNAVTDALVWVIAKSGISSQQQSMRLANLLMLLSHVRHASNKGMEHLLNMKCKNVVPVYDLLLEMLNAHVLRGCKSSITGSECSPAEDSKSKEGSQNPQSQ
Sequence of Thyrotropin receptor (Homo sapiens) (P16473 whole entry, looked up): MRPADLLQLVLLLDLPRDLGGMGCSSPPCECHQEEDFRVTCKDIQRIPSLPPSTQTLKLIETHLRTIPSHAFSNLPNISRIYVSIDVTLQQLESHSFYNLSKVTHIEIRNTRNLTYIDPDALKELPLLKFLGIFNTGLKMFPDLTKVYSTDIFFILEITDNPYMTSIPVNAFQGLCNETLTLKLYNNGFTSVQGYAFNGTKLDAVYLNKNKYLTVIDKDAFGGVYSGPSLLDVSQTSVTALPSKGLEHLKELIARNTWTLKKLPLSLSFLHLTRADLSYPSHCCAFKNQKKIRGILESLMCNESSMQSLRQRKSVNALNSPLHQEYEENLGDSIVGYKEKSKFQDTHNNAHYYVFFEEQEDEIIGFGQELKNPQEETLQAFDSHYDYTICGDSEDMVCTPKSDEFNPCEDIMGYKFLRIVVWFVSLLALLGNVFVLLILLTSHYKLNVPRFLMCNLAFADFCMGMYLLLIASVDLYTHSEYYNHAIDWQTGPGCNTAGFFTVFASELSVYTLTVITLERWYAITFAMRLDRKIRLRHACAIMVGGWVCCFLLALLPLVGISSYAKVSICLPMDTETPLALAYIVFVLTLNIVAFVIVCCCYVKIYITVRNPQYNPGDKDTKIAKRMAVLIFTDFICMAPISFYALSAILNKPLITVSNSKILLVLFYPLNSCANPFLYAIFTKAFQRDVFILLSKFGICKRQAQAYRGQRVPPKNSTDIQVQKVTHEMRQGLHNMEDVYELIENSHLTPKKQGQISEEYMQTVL
Sequence of Progesterone receptor (Homo sapiens) (P06401 whole entry, looked up): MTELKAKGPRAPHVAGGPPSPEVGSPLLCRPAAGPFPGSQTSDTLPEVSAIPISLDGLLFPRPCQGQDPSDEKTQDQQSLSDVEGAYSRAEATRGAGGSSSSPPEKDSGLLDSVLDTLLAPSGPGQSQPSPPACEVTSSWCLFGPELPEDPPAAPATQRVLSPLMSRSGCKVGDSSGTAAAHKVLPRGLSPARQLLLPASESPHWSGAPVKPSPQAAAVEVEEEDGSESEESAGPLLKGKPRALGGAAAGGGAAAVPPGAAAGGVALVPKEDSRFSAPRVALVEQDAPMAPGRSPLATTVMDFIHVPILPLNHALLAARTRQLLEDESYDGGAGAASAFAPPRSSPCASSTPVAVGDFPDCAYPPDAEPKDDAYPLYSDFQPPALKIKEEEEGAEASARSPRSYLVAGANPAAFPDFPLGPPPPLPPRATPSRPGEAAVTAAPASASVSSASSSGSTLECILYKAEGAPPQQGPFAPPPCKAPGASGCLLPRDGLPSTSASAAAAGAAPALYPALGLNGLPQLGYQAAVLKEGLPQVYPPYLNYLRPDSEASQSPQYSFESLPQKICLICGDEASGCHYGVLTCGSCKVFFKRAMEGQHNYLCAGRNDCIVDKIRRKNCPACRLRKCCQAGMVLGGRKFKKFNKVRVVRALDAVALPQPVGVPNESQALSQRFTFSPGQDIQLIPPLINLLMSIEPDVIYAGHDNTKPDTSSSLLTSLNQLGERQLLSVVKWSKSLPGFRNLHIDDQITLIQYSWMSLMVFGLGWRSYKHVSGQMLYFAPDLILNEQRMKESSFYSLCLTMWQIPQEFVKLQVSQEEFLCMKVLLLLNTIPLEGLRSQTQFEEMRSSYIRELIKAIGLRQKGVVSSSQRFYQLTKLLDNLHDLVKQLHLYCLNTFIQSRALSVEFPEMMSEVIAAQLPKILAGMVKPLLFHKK

`CC1=C(/C=C/C(C)=C/C=C/C(C)=C\C=O)C(C)(C)CCC1`: the Potency in assay [1] was 32.5 µM (active); in [2], 41 µM (active). The result in [3] and in assay [5] was inactive. Besides, the Potency entry in assay [4] is “inactive”.

Consider `COc1cc(C(=O)NS(=O)(=O)c2ccccc2C)ccc1Cc1cn(C)c2ccc(NC(=O)OC3CCCC3)cc12`, for which the Potency in assay [1] and in [2] was 13.3 µM (active) in each case. Besides, the Potency entry in assay [6], in [7], in assay [4] and in assay [8] was “inactive” throughout. Besides, the outcome in [3] and in assay [5] was inactive.

For the compound `C=C[C@](C)(O)CC[C@@H]1[C@@]2(C)CCCC(C)(C)[C@@H]2CC[C@@]1(C)O`, the Potency in assay [1] was 27.3 µM (active); in [2], 48.6 µM (active); in assay [9], 61.1 µM (active). The call in assay [3] was inactive. Also, the Potency result in assay [4] and in [8] was “inactive” each time.

For `C=CC(=O)OCCC#N`, the Potency result in [1], in assay [6], in assay [9], in assay [4] and in assay [8] was “inactive” throughout. Also, the compound was called inactive in assay [3] and in [5].

Turning to `CCc1ccc(O)c(C(C)(C)C)c1`, the Potency entry in assay [1], in assay [6], in assay [7], in [4] and in assay [8] was “inactive” each time. For the same compound, the result in assay [3] and in [5] was inactive.

Take `C=CC(=O)OCC(O)COc1ccccc1` (stereo not given): the Potency result in assay [1], in assay [9], in [7] and in assay [8] was “inactive” throughout. Also, the outcome in assay [5] was inactive.

In the case of `CCOC(=O)N1CCC(=C2c3ccc(Cl)cc3CCc3cccnc32)CC1`, the Potency was 15.4 µM (active) in assay [1]; 48.6 µM (active) and 26.6 µM (active) in assay [2]; 54.5 µM (active) in [9]. Moreover, the Potency result in [7] and in [8] was “inactive” each time.

On to `Cc1cn[nH]c1`, for which the Potency entry in [1], in assay [6], in [10], in assay [9], in [7] and in assay [4] was “inactive” throughout. The Potency result in [8] is “inactive”. Further, the call in [3] and in assay [5] was inactive.

Consider `CCCCOc1ccc(C(=O)CCN2CCCCC2)cc1`, for which the Potency result in assay [1], in [9], in [7] and in assay [8] was “inactive” throughout. The Potency in [6] is 29.8 µM (active). In addition, the result in assay [3] and in assay [5] was inactive.

For the compound `CC(=O)Oc1ccc(C2(c3ccc(OC(C)=O)cc3)Oc3ccccc3NC2=O)cc1`, the Potency in [1] was 1.88 µM (active). Besides, the Potency result in assay [6], in [9], in [7] and in [8] was “inactive” throughout. Moreover, in assay [3], the result was inactive.

`Cc1nc(Nc2ncc(C(=O)Nc3c(C)cccc3Cl)s2)cc(N2CCN(CCO)CC2)n1`: the Potency in assay [1] was 23.7 µM (active); in assay [4], 26.6 µM (active). The Potency result in [9] and in assay [7] was “inactive” in each case. Moreover, the compound was classed as inactive in assay [3] and in assay [5].

Turning to `Clc1cccnc1`, the Potency entry in assay [6], in assay [2], in assay [10], in assay [9], in assay [7] and in assay [4] was “inactive” in each case. Further, the Potency entry in assay [8] is “inactive”. In addition, the result in assay [3] and in assay [5] was inactive.

With `Clc1ccc(C(Cn2ccnc2)OCc2c(Cl)cccc2Cl)c(Cl)c1` (stereo not given), the Potency entry in assay [6], in [10], in [7], in [4] and in assay [8] was “inactive” each time. In addition, the Potency was 29.8 µM (active) in assay [2] and 23.7 µM (active) in assay [9]. Moreover, the compound was classed as inactive in [3].

As to `O=C1NCN(c2ccccc2)C12CCN(CCCC(c1ccc(F)cc1)c1ccc(F)cc1)CC2`, the values for the Potency in assay [1], in assay [6] and in assay [9] were 18.8 µM (active), 29.8 µM (active) and 26.6 µM (active), respectively. The call in assay [3] was inactive. Also, the Potency result in assay [4] and in assay [8] was “inactive” each time.

For `CO[C@H]1C=CO[C@@]2(C)Oc3c(C)c(O)c4c(O)c(cc(O)c4c3C2=O)NC(=O)/C(C)=C\C=C/[C@H](C)[C@H](O)[C@@H](C)[C@@H](O)[C@@H](C)[C@H](OC(C)=O)[C@@H]1C`, the Potency was 43.6 µM (active) in assay [1], 48.9 µM (active) in assay [6], 69.1 µM (active) in [9] and 38.8 µM (active) in [8]. The Potency result in [7] and in [4] was “inactive” in each case. Also, the compound was classed as inactive in assay [3] and in assay [5].

Regarding `CCOC(=O)C1=C(C)NC(C)=C(C(=O)OCC)C1c1ccccc1/C=C/C(=O)OC(C)(C)C`, the Potency result in assay [1], in assay [10], in assay [9], in assay [4] and in assay [8] was “inactive” each time. Further, the Potency in assay [2] was 23.7 µM (active). The compound was called inactive in assay [3].

For `C=C1C(C)(C)[C@@]2(Cl)C(Cl)[C@]1(Cl)C(Cl)(Cl)C2(Cl)Cl` (stereo not given in full), the Potency was 30.1 µM (active) in [1] and 60 µM (active) in assay [2]. In addition, the Potency entry in assay [10], in [7] and in assay [4] was “inactive” throughout. Moreover, the call in [3] was inactive.

In the case of `CC(C)OC(=O)c1cc(C(=O)OC(C)C)cc([N+](=O)[O-])c1`, the Potency result in assay [1], in assay [6], in assay [9], in assay [4] and in assay [8] was “inactive” in each case. In addition, the call in assay [3] and in [5] was inactive.

With `Clc1ccc(C(Cn2ccnc2)OCc2ccsc2Cl)c(Cl)c1` (stereo not given), the Potency is 10.6 µM (active) in assay [1], 23.7 µM (active) in assay [2] and 29.8 µM (active) in assay [9]. Further, the Potency result in [7] and in [8] was “inactive” in each case. Also, the outcome in [3] and in assay [5] was inactive.

For `OCCN1CN(CCO)CN(CCO)C1`, the Potency entry in [6], in assay [2], in [10], in assay [9], in assay [7] and in assay [4] was “inactive” throughout. The Potency result in [8] was “inactive”. Also, the outcome in assay [3] and in assay [5] was inactive.

With `S=C(SSSSSSC(=S)N1CCCCC1)N1CCCCC1`, the Potency in assay [1] was 13.4 µM (active). The activity change, negative = cytotoxicity in assay [6] is -6.95% [at 19 µM]. Moreover, the figures for the activation in assay [7] and in assay [5] were 7.24% [at 19 µM] and 0.512% [at 19 µM], respectively.

`Cc1c(C)n(Cc2ccccc2)c2ccc(C(=O)OCCN(C)C)cc12`: the Potency in [1] is 23.7 µM (active). For the same compound, the compound was called inactive in assay [3] and in [5]. The Potency result in [4] and in [8] was “inactive” each time.

As to `c1cc(OCC2CO2)cc(OCC2CO2)c1` (stereo not given), the Potency result in [6], in [2], in [10], in [9], in assay [7] and in assay [4] was “inactive” each time. Moreover, the result in assay [3] was inactive.

`CC1(C)COCN1`: the Potency entry in assay [6], in [2], in [10], in [9], in [4] and in assay [8] was “inactive” in each case. Besides, the call in assay [3] and in [5] was inactive.

As to `C/C=C/C(=O)Oc1c(CCCCCC(C)C)cc([N+](=O)[O-])cc1[N+](=O)[O-]`, the Potency in assay [6] was 15.4 µM (active); in assay [2] it was 30.6 µM (active); in [9] it was 48.6 µM (active); in assay [8] it was 9.69 µM (active). Further, the Potency result in [7] and in [4] was “inactive” each time. The outcome in assay [3] was inactive.

As for `CC=O`, the Potency was 1.28 µM (active) in assay [6], 57 µM (active) in assay [2], 57 µM (active) in assay [9] and 10.1 µM (active) in [8]. In addition, the Potency entry in [7] and in assay [4] was “inactive” each time. In [3], the call was inactive.

In the case of `OCCCc1cccnc1`, the Potency entry in [6], in assay [2], in assay [10], in [9], in [7] and in assay [4] was “inactive” each time. The Potency entry in assay [8] was “inactive”. In addition, the compound was classed as inactive in [3] and in assay [5].
